Results reported in PubChem BioAssay (NCATS).
“And” between values parts separate entries of the source, which are not always exact repeats. Equal values may be shown once. Results filed as inconclusive are left out. The source made the active and inactive calls. The call rests on the fitted dose curve; in most records, active means well fitted curve in the direction sought with a large enough effect; inconclusive means small, poorly fitted or top-dose-only effect, or another doubt; inactive means no such curve, though single readings can be large; an effect the other way counts as inactive or inconclusive.

Legend:
[1] = target: Cytochrome P450 3A7 (Homo sapiens) (UniProt P24462); assay: Cytochrome P450 family 3 subfamily A member 7 (CYP3A7) small molecule antagonists: luciferase biochemical qHTS assay (AID 1963596); further: on the % scale 0 is the no-effect control and ±100 the full control effect; nearly all actives have a fitted effect of over 40% in size
Chain of Cytochrome P450 3A7 (Homo sapiens) (P24462 whole entry, looked up): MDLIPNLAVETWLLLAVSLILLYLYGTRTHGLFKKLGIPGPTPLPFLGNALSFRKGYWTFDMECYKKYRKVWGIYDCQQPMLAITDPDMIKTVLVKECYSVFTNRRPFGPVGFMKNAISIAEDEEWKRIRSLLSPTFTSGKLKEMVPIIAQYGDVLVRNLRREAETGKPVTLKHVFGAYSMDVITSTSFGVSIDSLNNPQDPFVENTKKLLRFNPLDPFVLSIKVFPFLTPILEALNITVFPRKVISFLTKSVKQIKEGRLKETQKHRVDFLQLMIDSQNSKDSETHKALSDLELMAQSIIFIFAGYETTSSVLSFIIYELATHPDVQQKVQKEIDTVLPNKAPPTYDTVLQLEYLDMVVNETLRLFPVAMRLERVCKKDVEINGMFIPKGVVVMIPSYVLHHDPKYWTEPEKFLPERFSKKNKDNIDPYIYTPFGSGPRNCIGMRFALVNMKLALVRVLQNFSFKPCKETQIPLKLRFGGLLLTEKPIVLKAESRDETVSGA
Outline: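 Luminescence read-out (relative luminescence units) after 20 min with detection reagent, which stops the reaction. Enzyme, proluciferin substrate and compound preincubated 10 min, RT; NADPH regeneration system then started 1 h reaction. Ketoconazole as positive control.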

[2] = Viability qHTS for spleen associated tyrosine kinase inhibitor (SYKi) naive MV4-11 cells (AID 1963823); further: nearly all actives have a fitted effect of over 40% in size; further: potency means the concentration at half of the fitted maximal effect
Outline: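 Read-out: CellTiter-Glo luminescence. Exposure: 72 hr, 37 C, 5% CO2, 95% humidity. Cells: MV4-11 without SYK inhibitor history, 500/well, qHTS format.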

[3] = Viability qHTS for spleen associated tyrosine kinase inhibitor (SYKi) drug resistant MV4-11 cells (AID 1963824); further: nearly all actives have a fitted effect of over 35% in size; further: potency means the concentration at half of the fitted maximal effect
Outline: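 SYK inhibitor-resistant MV4-11 AML cells, 500 per well, added to predispensed compounds and incubated 72 hr at 37 C, 5% CO2. Viability measured by CellTiter-Glo luminescence after 10 min at room temperature.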

[4] = Quantitative highthroughput screen to assess conditional lethalithy of SEM cells grown in RPMI1640 with unreated serum (RPMI+s) (AID 1963883); further: nearly all actives have a fitted effect of over 35% in size; further: potency means the concentration at half of the fitted maximal effect;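 on Viability: 100% = DMSO wells and 0% = empty wells without cells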
Outline: (§1)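 Each medium arm—HPLM with 10% dialyzed FBS, or RPMI1640 with 5 mM glucose and 10% untreated or dialyzed FBS—was screened against an 11-point, 3-fold compound titration for 48 h at 37 °C, with CellTiter-Glo luminescence as endpoint.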

[5] = Quantitative highthroughput screen to assess conditional lethalithy of SEM cells grown in RPMI1640 with dialyzed fetal bovine serum (RPMI+ds) (AID 1963884); further: nearly all actives have a fitted effect of over 35% in size; further: potency means the concentration at half of the fitted maximal effect;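 on Viability: series mostly up to about 46 µM; 100% = DMSO control wells and 0% = empty wells without cells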
Outline: as §1

[6] = Cellular viability qHTS for adrenocortical cancer (ACC) cell line SW-13 (AID 1963989); conditions: SW-13 ACC cells viability, CellTiter-Glo, 48 h; activity (max response): active compounds read low; further: nearly all actives have a fitted effect of over 65% in size; further: potency means the concentration at half of the fitted maximal effect;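 on activity (max response): cells grown in serum-free medium with ITS supplement; on the % scale 0 is the no-effect control and ±100 the full control effect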
Outline: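 Here, serum-free SW-13 cultures were dosed up to 46 uM. Following 48 h, ATP-dependent luminescence (CellTiter-Glo) reported viable cells, and logistic modeling produced IC50 values.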

[7] = Cellular viability qHTS for adrenocortical cancer (ACC) cell line NCI-H295R (AID 1963990); further: nearly all actives have a fitted effect of over 60% in size; further: potency means the concentration at half of the fitted maximal effect
Outline: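 Viability of NCI-H295R after 48 h of treatment (final up to 46 uM) measured through cellular ATP luminescence.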

[8] = Quantitative highthroughput screen to assess conditional lethalithy of P12 Ichikawa cells grown in Human Plasma-Like Medium with dialyzed fetal bovine serum (HPLM+ds) (AID 1963879); conditions: Potency: viability; further: nearly all actives have a fitted effect of over 35% in size; further: potency means the concentration at half of the fitted maximal effect; on Viability: series mostly up to about 46 µM
Outline: as §1

[9] = Quantitative highthroughput screen to assess conditional lethalithy of P12 Ichikawa cells grown in RPMI1640 with dialyzed fetal bovine serum (RPMI+ds) (AID 1963880); conditions: Potency: P12-Ichikawa viability; further: nearly all actives have a fitted effect of over 35% in size; further: potency means the concentration at half of the fitted maximal effect;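 on Viability: 100% = DMSO wells and 0% = empty wells on each plate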
Outline: as §1

[10] = Quantitative highthroughput screen to assess conditional lethalithy of SEM cells grown in Human Plasma-Like Medium with dialyzed fetal bovine serum (HPLM+ds) (AID 1963882)
Outline: as §1

[11] = Quantitative highthroughput screen to assess conditional lethalithy of P12 Ichikawa cells grown in RPMI1640 with untreated serum (RPMI+s) (AID 1963881); conditions: Potency: viability; further: nearly all actives have a fitted effect of over 35% in size; further: potency means the concentration at half of the fitted maximal effect;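 on Viability: series mostly up to about 46 µM; 100% = DMSO wells and 0% = empty wells without cells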
Outline: as §1

COC(=O)Nc1nc2ccc(Sc3ccccc3)cc2[nH]1
active: Potency [2] 372 nM | Potency [3] 417 nM | Potency [4] 2.35 µM | Potency [5] 2.96 µM | Potency [6] 184 nM and 316 nM | Potency [7] 130 nM and 316 nM
inactive: Potency [1]

CCS(=O)(=O)c1ccc(OC)c(C(=O)OC)c1
inactive: Potency [1] | Potency [2] | Potency [3] | activity (max response) [6] 10.8%

CC(NC(CCc1ccccc1)C(=O)O)C(=O)N1C(=O)N(C)CC1C(=O)O (stereo not given)
inactive: Potency [1] | Potency [2] | Potency [3] | activity (max response) [6] 6.3%

O=C1N=C(O)CN1/N=C/c1ccc(-c2ccc([N+](=O)[O-])cc2)o1
inactive: Potency [1] | Potency [2] | Potency [3] | activity (max response) [6] 12.2%

O=C(Cc1ccc(-c2ccc(OCCN3CCOCC3)cc2)cn1)NCc1ccccc1
inactive: Potency [1]
active: Potency [2] 231 nM and 93.4 nM | Potency [3] 206 nM and 105 nM | Potency [8] 33.2 nM | Potency [9] 37.2 nM | Potency [10] 26.4 nM | Potency [4] 0.0264 µM | Potency [5] 0.0296 µM | Potency [6] 199 nM

CC(C)(C)C(=O)OCOC(=O)C1N2C(=O)CC2S(=O)(=O)C1(C)C (stereo not given)
inactive: Potency [1] | Potency [2] | Potency [3] | activity (max response) [6] 14.5%

Cc1cc(C(C)(C)C)cc(C)c1CC1=NCCN1
inactive: Potency [1] | Potency [8] | Potency [9] | Potency [11] | Potency [4] | Potency [5] | activity (max response) [6] -1.59% and -10.9%
active: Potency [2] 3720 nM | Potency [3] 5250 nM

Cc1ccc(S(=O)(=O)NC(=O)NN2CC3CCCC3C2)cc1 (stereo not given)
inactive: Potency [1] | Potency [2] | Potency [3] | activity (max response) [6] 5.83% and 9.36% | Potency [7]
active: Potency [8] 5900 nM | Potency [9] 2960 nM | Potency [11] 4.18 µM | Potency [10] 5900 nM | Potency [4] 4.18 µM | Potency [5] 2.96 µM

O=C(NCC(O)CO)c1c(I)c(C(=O)NCC(O)CO)c(I)c(N(CCO)C(=O)CO)c1I (stereo not given)
inactive: Potency [1] | Potency [2] | Potency [3] | activity (max response) [6] -7.35%

CC(=O)Nc1c(I)cc(I)c(C(=O)O)c1I
inactive: Potency [1] | Potency [2] | Potency [3] | activity (max response) [6] -1.35%

OC[C@H]1O[C@@H](n2cnc3c2NC=NC[C@H]3O)C[C@@H]1O
inactive: Potency [1] | Potency [2] | Potency [3] | activity (max response) [6] 12.8%

O=C1c2ccccc2C(=O)C1c1ccccc1
inactive: Potency [1] | Potency [2] | Potency [3] | activity (max response) [6] 5.96%

CCCC(O)C(CC)CO (stereo not given)
inactive: Potency [1] | Potency [2] | Potency [3] | activity (max response) [6] 8.36%

COc1ccc(O)cc1
inactive: Potency [1] | Potency [2] | Potency [3] | activity (max response) [6] -1.22%

CCOc1ncc(F)c(=O)[nH]1
inactive: Potency [1] | Potency [2] | Potency [3] | activity (max response) [6] 18.7%
